# In the library only some 12% were active in any assay of this set; here they are far more common.
# BAZ2B block: blocks human BAZ2B | AID 504333 | Q9UIF8 | Potency, µM (titrated, usually from 114 µM), for the others: at the highest dose activity change, negative = inhibition, usual class: inhibitors | hit rate 4.4% among 360,000 | AlphaScreen BAZ2B-H3K14Ac peptide displacement; note: potency is the fitted concentration of half-maximal effect; % is set by controls: 0 for no effect and ±100 for the full control effect; nearly all actives have a fitted effect of over 60% in size
#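 AlphaScreen luminescence quantifies BAZ2B engagement of H3K14Ac peptide; the protein and biotinylated peptide are both at 50 nM final, buffer PBS pH 7.4 with 0.01% Tween-20, all steps at room temperature.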
# HP1b binding inh: blocks HP1-beta chromodomain binding to methylated histone tails; P83916; AlphaScreen HP1-beta / biotin-H3K9me3 peptide binding; Potency, µM (doses to about 114 µM), for inactives: at the top dose activity change, negative = inhibition, hits mostly inhibitors; hit rate 0.56% among 390,000; AID 540317; note: potency is the fitted concentration of half-maximal effect; nearly all actives have a fitted effect of over 70% in size
#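 HP1-beta protein (50 nM final) preincubated 30 min at room temperature with biotinylated H3(1-18)K9me3 peptide (50 nM) in PBS pH 7.4, 0.01% Tween-20, then compound added for 30 min. AlphaScreen streptavidin donor/nickel chelate acceptor beads (10 ug/mL final), 30 min dark, luminescence read.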
# JMJD2A Tudor: inhibitors of human JMJD2A Tudor domain | AlphaScreen JMJD2A-Tudor / H3K4me3 peptide binding | Potency, µM (top dose mostly 114 µM), for inactives: at the highest dose activity change, negative = inhibition, usual class: inhibitors | hit rate 4.4% among 390,000; note: potency is the fitted concentration of half-maximal effect; % is set by controls: 0 for no effect and ±100 for the full control effect; nearly all actives have a fitted effect of over 50% in size
# PI5P4Ka inh: blocks human PI5P4K alpha kinase activity | PI5P4Kalpha enzyme, ADP-Glo luminescence, 60 min; active compounds read low | max response, % | hit rate 1.2% among 330,000; active = max response of -50% or lower; inconclusive = between -30% and -50%; inactive = -30% or higher; note: value at the top dose of about 77 µM; % is set by controls: 0 for no effect and ±100 for the full control effect
#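 Reactions run in 0.038 M HEPES pH 7.4, 0.28 mM EGTA, 0.1% CHAPS and 5% DMSO, with PI5P4Kalpha, substrate, compound and 5 microM ATP final, one hour at room temperature. Readout is ADP-Glo luminescence.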
# PLK1 PBD inh: inhibitors of human PLK1 polo-box domain binding; hit rate 2.8% among 360,000; Plk1 PBD binding of FITC phosphopeptide, fluorescence polarization; P53350; Potency, µM, for inactives: max response, negative = inhibition, actives largely listed as inhibitors; AID 720504; note: potency is the fitted concentration of half-maximal effect; series mostly up to about 57 µM; % is set by controls: 0 for no effect and ±100 for the full control effect; nearly all actives have a fitted effect of over 65% in size
# G9a inh: blocks human histone lysine methyltransferase G9a; AID 504332; G9a H3K9 monomethylation, AlphaScreen, 2 h; hit rate 8.8% among 350,000; Potency, µM (top dose mostly 102 µM), without a hit: at the highest dose activity, negative = inhibition, hits mostly inhibitors; Q96KQ7; note: potency is the fitted concentration of half-maximal effect; % is set by controls: 0 for no effect and ±100 for the full control effect; nearly all actives have a fitted effect of over 75% in size
#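 Using a bead-based AlphaScreen, monomethylated H3K9 product from 2 h room-temperature reactions (G9a 20 nM, peptide 500 nM, SAM 20 uM) was detected with 0.5 ug/mL rabbit anti-H3K9me1 antibody.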
# The depositor's hits bear a star; ? = inconclusive; nt = no result shown; [ ] = another dose, or the depositor's remark. Unless noted, calls come from the whole dose curve; as a rule, active = well fitted curve in the direction sought with a large enough effect; inconclusive = small, poorly fitted or top-dose-only effect, or another doubt; inactive = no such curve, though single readings can be large; an effect the other way counts as inactive or inconclusive.
SMILES,BAZ2B block,HP1b binding inh,JMJD2A Tudor,PI5P4Ka inh,PLK1 PBD inh,G9a inh
O=C(CSc1ccc(Cl)cc1)c1ccco1,nt,?,79.4µM*,nt,9.47µM*,?
CN1C(=O)N(CC(=O)N2CCN(S(=O)(=O)Cc3ccccc3)CC2)C(=O)C12CCCCC2,9.2%,15.0%,-15.1%,3.8,-7.4%,56.2µM*
CCCCOC(=O)CSc1nc2c(c(=O)[nH]c(=O)n2C)n1C/C=C(\C)Cl,8.0%,-8.6%,-0.3%,-6.0,?,15.8µM*
O=C(Cc1ccccc1)Nc1ccccc1N1CCOCC1,-7.0%,48.0%,4.0%,-7.6,-7.1%,0.0%[0.0925 µM]
CCn1c(C(C)NC(=O)c2cccs2)n[nH]c1=S (stereo not drawn),-5.1%,8.6%,7.08µM*,1.7,-9.9%,12.6µM*
COc1ccc(S(=O)(=O)N2CCCCCC2)cc1NC(=O)CN1C(=O)CNC1=O,nt,19.3%,-0.7%,-3.7,7.3%,nt
Cc1ccc(/C=N/NC(=O)Cn2nnc(N)n2)o1,-2.6%,27.9%,-8.3%,-6.3,-11.2%,44.7µM*
O=C(CCCSc1nc2ccccc2[nH]1)NCc1ccccc1F,-11.9%,34.3%,-9.3%,?,-0.2%,-35.2%
CCOC(=O)c1c(-c2cccs2)csc1NC(=O)c1ccncc1,13.4%,35.0%,-4.5%,2.2,-5.0%,19.5%[2.33 µM]
COc1ccc(OCCN(C)Cc2c(O)ccc3ccccc23)cc1,-1.0%,-8.2%,?,0.3,8.44µM*,7.08µM*
O=[N+]([O-])c1ccc(N2CCCCC2)c(-c2nn[nH]n2)c1,?,18.9%,-12.0%,-8.2,-1.1%,44.7µM*
CN1CCN(c2ccc(-c3cccc4nccn34)cn2)CC1,nt,nt,nt,-0.5,-2.9%,nt
CCN(CC)CCN1C(=O)C(=O)/C(=C(/O)c2c(C)[nH]c(C(=O)OC)c2C)C1c1ccc(C)o1 (stereo not drawn),?,-2.6%,-9.3%,-2.5,-7.1%,35.5µM*
CC(C)CN1CCN(CCCOC(=O)Nc2cccc3ccccc23)CC1C (stereo not drawn),nt,16.7%[57 µM],-9.0%,0.0,-3.0%,nt
CN1CCN(CC(=O)Nc2cc(N(C)C)nc3ccccc23)CC1,?,31.7%,-16.5%,1.3,-13.4%,50.1µM*
COc1ccccc1NC(=O)COn1nnc2ccc(S(=O)(=O)N3CCOCC3)cc21,-14.6%,-16.1%,?,-25.8,18.9µM*,7.0%
Cc1ccc2c(c1)c1c3n2CCN(CCC(=O)O)C3CCC1 (stereo not drawn),?,27.3%,-16.6%,3.6,-3.6%,44.7µM*
O=c1cc(CN2CCN(c3ccccc3)CC2)nc2scc(-c3ccccc3)n12,?,4.0%,-32.6%,?,-7.8%,-43.6%
Cc1ccc2c(CC(=O)N(Cc3ccc(N(C)C)cc3)Cc3ccco3)coc2c1C,8.91µM*,?,12.6µM*,nt,nt,8.91µM*
CCOc1ccc(Cl)cc1S(=O)(=O)N1CCC(C(=O)NCc2cccnc2)CC1,7.9%,17.1%,-4.9%,1.4,-4.7%,24.0%
O=S(=O)(c1cccc(F)c1)N1CCN(C(=S)NCc2ccccc2)CC1,-12.7%,34.3%,-2.3%,-2.9,0.3%,0.0%
CCCCn1c(-c2cc(Cl)ccc2OC)n[nH]c1=S,-4.8%,-15.1%,12.6µM*,nt,-20.1%,2µM*
Cn1c(SCC(=O)Nc2nncs2)nnc1C1CC1,50.1µM*,-34.2%,56.2µM*,-28.7,?,nt
COc1ccccc1-c1nc(C#N)c(N2CCN(Cc3ccccc3)CC2)o1,28.2µM*,14.1µM*,?,0.1,-2.2%,?
Cc1cc(C)cc(N(CC(=O)Nc2ccc(Br)cc2)S(=O)(=O)c2c(C)[nH]c(=O)[nH]c2=O)c1,?,27.3%,-9.1%,7.0,-6.3%,nt
SMILES,BAZ2B block,HP1b binding inh,JMJD2A Tudor,PI5P4Ka inh,PLK1 PBD inh,G9a inh
COc1cc(C2NC(=O)C(C#N)=C(Nc3cccc(C)c3)S2)ccc1O (stereo not drawn),-29.0%,16.6%,-9.6%,-23.4,?,44.7µM*
COc1ccc2cc(CNc3ccc(C)cc3)c(=O)n(CC(=O)Nc3cccc(C(F)(F)F)c3)c2c1,-10.2%,29.3%,-16.6%,nt,nt,9.4%[59 µM]
CN(C(=O)Cn1c(Cl)nc2c1c(=O)n(C)c(=O)n2C)C1CCS(=O)(=O)C1 (stereo not drawn),-4.9%,0.2%,-20.0%,-4.5,-11.3%,56.2µM*
Cc1ccc2c(CN3CCN(C(=O)c4ccc(Br)cc4)CC3)cc(=O)oc2c1,-15.8%,32.9%,0.0%,nt,nt,-5.4%[59 µM]
O=C(O)c1ccc(C=NN=Cc2ccco2)cc1,nt,21.8%,-8.3%,12.5,3.7%,nt
COc1ccc2[nH]c(=O)c(CNc3ccccc3OC)cc2c1,?,-14.7%,?,-2.8,-19.6%,35.5µM*
COc1ccc(NC(=O)c2c(NCc3ccc(C)o3)sc3c2CCC(C)C3)cc1 (stereo not drawn),-34.4%,-18.5%,44.7µM*,nt,nt,8.91µM*
CCOc1cccc(C(=O)N(Cc2ccc(F)cc2)Cc2ccco2)c1,19.3%,35.2%,-4.4%,nt,nt,6.5%[59 µM]
O=C(N/N=C/c1c[nH]c2ccccc12)c1cc(Cl)ccc1O,1.8%,28.5%,-26.4%,-54.5*,-16.1%,63.1%[0.501 µM]
CCOc1ccc2c(c1)[N+](C)(C)C(C)(C)C=C2C,-15.7%,3.2%,17.8µM*,0.0,-6.5%,?
Cc1cc(C)cc(-n2ccn(Cc3ccc(F)cc3)c(=O)c2=O)c1,-9.5%,15.8%,2.6%,nt,nt,-7.9%[59 µM]
O=C(CNC(c1ccccc1)c1ccccc1)Nc1ccccc1F,-2.2%,75.6%,19.6%,3.1,-7.1%,37.8%
COCCNC(=O)c1nc2ccccc2s1,-27.9%,52.1%,0.0%,-0.2,-3.7%,-4.5%
O=C1c2ccccc2C(=O)N1CCOc1ccccc1Br,25.1%,106.1%,53.8%,0.3,-0.2%,115.6%
Cc1cc(C(=O)c2ccccc2)cc(C)c1O,nt,25.1%,-3.4%,4.7,1.7%,nt
CCOC(=O)NC1(Nc2cccc(Cl)c2)Oc2ccccc2O1,2.9%,?,39.8µM*,-0.4,-4.1%,2µM*
O=C(CCc1nc2ccccc2n1-c1ccccc1)NCCO,0.9%,53.7%,1.7%,-3.7,-5.1%,17.0%[59 µM]
COC(=O)c1ccc(NC(=O)CS(=O)(=O)Cc2ccccc2)cc1,9.3%,-14.0%,-15.3%[11.4 µM],-12.9,26.7µM*,22.6%
O=C(CSc1nccn1-c1ccc(F)cc1)Nc1ccc(OC(F)(F)F)cc1,?,-13.1%[57 µM],?,nt,nt,?

# Screens deposited in PubChem BioAssay by National Center for Advancing Translational Sciences (NCATS).
